PAX8 inh HTS = inhibitors of PAX8-driven TPO luciferase reporter, primary screen, RMG-I cells, single concentration; SteadyGlo, 24 h; inhibition, % at 12.6 µM; hit rate 1.2% among 360,000;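 active = mean replicate inhibition at least 60% with every replicate also reaching 60%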;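 also: luciferase light reporting Pax8 driven TPO promoter activity; plate controls were median of neutral control wells for no effect and mitoxantrone controls for full effect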
CF NFkB inh = inhibitors of PAF-induced NF-kB signaling, primary screen, cell-based, GFP fluorescence, uHTS; hit rate 0.86% among 360,000; inhibition, % at 5 µM; KKLEB NF-kB-GFP reporter, GFP fluorescence overnight;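 active = at least 50% inhibition at 5 µM, scaled per plate between neutral and stimulator controls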;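 also: PAF is a Pseudomonas aeruginosa culture filtrate used as stimulus; plate controls were PAF-stimulated DMSO wells for no effect and unstimulated DMSO wells for full effect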
LGR2 inh = inhibitors of bursicon-induced LGR2 CRE-luciferase signal, primary screen, cell-based, HEK293, CRE-luciferase reporter, bursicon stimulation. inhibition, % at 9.99 µM. Drosophila bursicon receptor LGR2 (rickets). bursicon-stimulated, 4 h. AID 720647, 2013. hit rate 0.35% among 380,000;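 active = drop in luminescence signal, shown as inhibition above about 50% in the replicate tests, limit read from the data, passing the limit was not always enough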;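 also: agonist challenge used bursicon conditioned medium at about half maximal strength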
KKLEB tox = cytotoxicity in KKLEB CF airway cells, primary screen, cytotoxicity control for CF NF-kB inhibitor project, cell-based, uHTS, fluorescence assay plates; KKLEB CF airway cells viability, ATPlite luminescence, overnight; stronger effect = lower value; cells stimulated with P. aeruginosa culture filtrate; activity change (cytotoxicity), % at 5 µM; hit rate 0.36% among 360,000; AID 602141, 2011;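 active = corrected activity change at or below -50% at 5 µM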
EWS-Fli inh = EWS/Fli-driven NR0B1 reporter inhibitors, primary screen, A673 cells, NR0B1 luciferase, luminescence, MLPCN library | viability-normalised | inhibition, % at 12.6 µM | hit rate 0.67% among 350,000;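 active = mean inhibition of at least 50% after viability correction, with every replicate also passing that limit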;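 also: firefly luciferase signal divided by Alamar Blue viability fluorescence both relative to DMSO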
Shn3 3UTR inh = reduction of Shn3 3'UTR firefly luciferase signal, primary screen, Schnurri-3 inhibitor project, cell-based, Clone20 osteoblasts, set 2 | Clone20 osteoblast Shn3 3'UTR firefly luciferase, 24 h | inhibition, % at 12.5 µM | hit rate 0.52% among 360,000 | AID 588674, 2011;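 active = mean inhibition of at least 75% with every replicate also reaching 75%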;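 also: 0% = median of neutral control wells and 100% = pilot-screen positive control compound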
Starred values were filed as active, the others as inactive; u = inconclusive; x = no result shown. Most compounds without a hit are left out; they make up all but 2% or so of the library.

SMILES	PAX8 inh HTS	CF NFkB inh	LGR2 inh	KKLEB tox	EWS-Fli inh	Shn3 3UTR inh
O=C(CCN1CCCCC1)NCC[C@H]1CC[C@@H](NC(=O)C2CCCCC2)[C@@H](CO)O1	8	x	-4	x	1	x
Cc1ccc(S(=O)(=O)N(C)C[C@H]2Oc3ccc(NC(=O)Nc4ccc(F)cc4)cc3CC(=O)N([C@H](C)CO)C[C@@H]2C)cc1	-9	x	10	x	-4	x
C[C@H](NC(=O)C[C@@H]1CC[C@@H]2[C@H](COC[C@H](O)CN2Cc2ccc(C(F)(F)F)cc2)O1)c1ccccc1	5	x	5	x	14	x
C[C@@H]1CN([C@@H](C)CO)C(=O)c2cc(NC(=O)NC3CCCCC3)ccc2O[C@@H](C)CCCCO[C@H]1CN(C)Cc1ccc(Cl)c(Cl)c1	u	x	-4	x	2	x
O=C(c1cccc(F)c1)N1CCCCN2[C@H](C1)[C@@H](c1ccc(-c3ccc(F)cc3)cc1)[C@@H]2CO	65*	x	x	x	-13	x
C[C@@H]1CCCCO[C@@H](CN(C)Cc2ccccc2)[C@@H](C)CN([C@@H](C)CO)C(=O)c2cc(NS(=O)(=O)c3ccc(Cl)cc3)ccc2O1	76*	x	10	x	9	x
CCCCC(=O)N1CCN(c2ccc(OC)cc2[N+](=O)[O-])CC1	87*	14	4	-3	14	-2
COc1ccccc1CNc1nc(Nc2cccc(-c3cnco3)c2)c2sccc2n1	74*	22	5	-16	3	84
O=C(Cc1ccccn1)N[C@@H]1C=C[C@H](CC(=O)N2CCCCC2)O[C@H]1CO	-5	x	1	x	-2	x
CN1C(=O)c2cc(NC(=O)Nc3ccccc3F)ccc2OC[C@@H]2O[C@@H](CC(=O)O)CC[C@H]21	-17	x	-5	x	1	x
C[C@H]1CN([C@@H](C)CO)C(=O)Cc2cc(NC(=O)Nc3ccc(C(F)(F)F)cc3)ccc2O[C@H]1CN(C)Cc1ccc(Cl)c(Cl)c1	49	x	9	x	6	x
C[C@@H]1CN([C@@H](C)CO)C(=O)c2cc(C#CC(C)(C)O)cnc2O[C@H]1CN(C)C(=O)CN(C)C	x	x	-4	x	0	x
C=CCC[C@H](Cc1ccc(F)cc1)C(=O)OC[C@@H](Cc1c[nH]c2ccccc12)NC(=O)[C@H](CC=C)CC(=O)NCCO	28	0	6	-8	-2	13
COc1ccc(S(=O)(=O)N(C)C[C@H]2Oc3ccc(NS(=O)(=O)c4ccccc4)cc3C(=O)N([C@@H](C)CO)C[C@@H]2C)cc1	-9	x	-9	x	0	x
CN(C)CCCNC(=O)C[C@H]1C[C@H](C(=O)N2CCCCC2)[C@@]2(CCc3ccccc3)c3[nH]c4ccc(Cl)cc4c3CCN2C1=O	-5	32	x	-41	63*	7
C[C@H](CO)N1C[C@H](C)[C@H](CN(C)Cc2ccc(-c3ccccc3)cc2)Oc2ccc(NC(=O)NC3CCCCC3)cc2CC1=O	16	x	35	x	3	x
CCOc1ccccc1C1C2=C(COC2=O)Nc2cc3c(cc21)OCO3 (stereo unspecified)	88*	54*	13	-7	47	35
C[C@H](CO)N1C[C@H](C)[C@H](CN(C)C(=O)Nc2cccc(Oc3ccccn3)c2)OCc2cn(nn2)CCCC1=O	-9	x	-1	x	4	x
COCC#Cc1cnc2c(c1)C(=O)N([C@H](C)CO)C[C@@H](C)[C@@H](CN(C)C(=O)Cc1ccccc1)O2	-12	x	13	x	-12	x
CN1C(=O)c2cc(NC(=O)C3CCCC3)ccc2OC[C@H]2O[C@@H](CC(=O)NCC3CC3)CC[C@H]21	2	x	16	x	5	x
C[C@@H]1CCCCO[C@H](CN(C)S(=O)(=O)c2ccc(Cl)cc2)[C@@H](C)CN([C@@H](C)CO)C(=O)c2cc(NC(=O)Nc3ccc(F)cc3)ccc2O1	66*	x	17	x	6	x
O=S1(=O)c2ccc(Br)cc2N2CC[C@H](C2)N1Cc1ccc(Cl)cc1	27	9	-13	-1	66*	18
CC[C@H]1CN2CCc3cc(OC)c(OC)cc3C2C[C@@H]1C[C@H]1NCCc2cc(OC)c(OC)cc21 (stereo partly specified)	111*	90*	103*	21	59*	97*
CCCC(=O)Nc1ccc2c(c1)C(=O)N(C)C[C@@H](OC)[C@H](C)CN(Cc1ccc(-c3ccccn3)cc1)[C@H](C)CO2	76*	x	8	x	3	x
COc1cc(OC)c2c(=O)c(OC)c(-c3ccc(OC)c(OC)c3)oc2c1	x	17	x	-21	x	-4

From PubChem
